# Data: PubChem BioAssay (NCATS)
# Unmarked numbers belong to inactive results. Results filed as inconclusive are left out. Where a call stands in place of a potency, no number is given. Active and inactive are the calls of the source. Calls follow the shape of the dose curve; as a rule, active = well fitted curve in the direction sought with a large enough effect; inconclusive = small, poorly fitted or top-dose-only effect, or another doubt; inactive = no such curve, though single readings can be large; an effect the other way counts as inactive or inconclusive.
# Key:
# [1] = target: Metallo-beta-lactamase type 2 (Klebsiella pneumoniae) (UniProt C7C422); experiment: qHTS to identify inhibitors of the New Delhi Metallo-beta-lactamase (NDM): assay validation screen against the NCATS LOPAC Collection (AID 1794843); also: series mostly up to about 38 µM
# Outline: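 Absorbance at 485 nm from nitrocefin turnover (50 uM solution added), read at plateau, gives the read-out. Compounds in DMSO were incubated first with 2 nM final NDM-1 in pH 7.0 HEPES buffer containing 1 uM ZnSO4 and 0.01% Tween20.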
# [2] = target: Luciferin 4-monooxygenase (Photinus pyralis) (UniProt P08659); experiment: Primary firefly luciferase (FLuc) qHTS assay for identification of artifact compounds. (AID 1845220); also: nearly all actives have a fitted effect of over 60% in size; also: potency is read from the fitted curve at half-maximal effect; as to activity change, negative = inhibition: series mostly up to about 54 µM
# Outline: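 Titrated compounds were incubated 15 min at RT, protected from light, with luciferin and ATP at 10 uM; reaction started with 10 nM FLuc, luminescence imaged at 5 min, and concentration-response fitted by Hill equation.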
# [3] = Primary fluorescence-based thiol-reactive (MSTI) qHTS assay for identification of artifact compounds. (AID 1845221); also: nearly all actives have a fitted effect of over 65% in size; also: potency is read from the fitted curve at half-maximal effect;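 as to activity change, negative = thiol reactive: series mostly up to about 54 µM; thiol-reactive compounds lower the probe fluorescence signal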
# Outline: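 Reactivity toward the thiol probe MSTI (4 uM) is scored by fluorescence at Ex/Em 525/598 nm after 1 h at room temperature. Acetyl-MSTI and MSTI define the activity scale.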
# [4] = tested on: Nanoluciferase (engineered Oplophorus gracilirostris luciferase); experiment: Primary Nanoluciferase (NLuc) qHTS assay for identification of artifact compounds. (AID 1845222);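 also: NLuc secreted into diluted conditioned medium of S16 cells; series mostly up to about 54 µM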
# Outline: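 qHTS format, against NLuc in S16 cell-conditioned medium. Nano-Glo substrate 1:100 was added after 15 min at room temperature. Luminescence was taken after a further 5 min.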
# [5] = target: Glutathione peroxidase 1 (Homo sapiens) (UniProt P07203); experiment: Primary qHTS Assay for Inhibitors of Recombinant Selenoprotein Glutathione Peroxidase 1 (GPX1) (AID 1845191); also: nearly all actives have a fitted effect of over 65% in size; also: potency is read from the fitted curve at half-maximal effect
# Outline: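 GR-coupled readout: NADPH consumption tracked by fluorescence, ex 340/em 450 nm, at t=0 and after 15 min at RT. Final mix 10 nM GPX1, 1 mM GSH, 0.5 mM CHP, 0.5 mM NADPH, 100 nM GR, 0.01% BSA, following 30 min enzyme–compound preincubation.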
# [6] = target: Phospholipid hydroperoxide glutathione peroxidase GPX4 (Homo sapiens) (UniProt P36969); experiment: Primary qHTS Assay for Inhibitors of Recombinant Selenoprotein Glutathione Peroxidase 4 (GPX4) (AID 1845192); also: nearly all actives have a fitted effect of over 65% in size; also: potency is read from the fitted curve at half-maximal effect; as to activity change, negative = inhibition: series mostly up to about 50 µM
# Outline: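 Steps: GPX4 plus compound, 30 min RT; add GR/GSH/NADPH master mix; start with cumene hydroperoxide; read 340/450 nm fluorescence at 0 and 15 min. Finals were 200 nM GPX4, 1 mM GSH, 0.5 mM CHP, 0.5 mM NADPH, 100 nM GR.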
# Glutathione peroxidase 1 (Homo sapiens), sequence (P07203 whole entry, looked up): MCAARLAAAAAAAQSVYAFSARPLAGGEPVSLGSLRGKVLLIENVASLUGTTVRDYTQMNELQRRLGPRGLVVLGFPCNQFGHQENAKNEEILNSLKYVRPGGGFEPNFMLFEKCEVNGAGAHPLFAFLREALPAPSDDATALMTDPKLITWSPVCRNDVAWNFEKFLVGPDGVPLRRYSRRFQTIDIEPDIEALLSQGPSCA
# Phospholipid hydroperoxide glutathione peroxidase GPX4 (Homo sapiens), sequence (P36969 whole entry, looked up): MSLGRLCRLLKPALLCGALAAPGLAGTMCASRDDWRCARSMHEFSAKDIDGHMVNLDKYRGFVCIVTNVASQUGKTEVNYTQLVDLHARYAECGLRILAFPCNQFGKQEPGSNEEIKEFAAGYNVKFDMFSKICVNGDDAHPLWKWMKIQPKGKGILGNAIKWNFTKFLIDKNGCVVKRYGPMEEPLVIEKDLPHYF
# Metallo-beta-lactamase type 2 (Klebsiella pneumoniae), sequence (C7C422 whole entry, looked up): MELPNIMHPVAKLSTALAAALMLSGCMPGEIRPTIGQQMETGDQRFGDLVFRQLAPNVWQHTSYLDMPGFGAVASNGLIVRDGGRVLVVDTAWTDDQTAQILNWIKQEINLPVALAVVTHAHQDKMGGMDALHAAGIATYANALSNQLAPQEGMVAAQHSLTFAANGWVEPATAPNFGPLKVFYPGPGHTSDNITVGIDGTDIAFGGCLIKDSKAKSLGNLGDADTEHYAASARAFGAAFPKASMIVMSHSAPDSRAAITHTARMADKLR
compound,measurement,setting,value
CN1Cc2c(N)cccc2C(c2ccccc2)C1 (stereo not given),outcome,[1],inactive
C[C@H]1[C@H](C)CC[C@]2(C(=O)O)CC[C@]3(C)C(=CC[C@@H]4[C@@]5(C)C[C@@H](O)[C@H](O)[C@@](C)(CO)[C@@H]5CC[C@]43C)[C@H]12,Potency,[2],inactive
same,Potency,[3],inactive
same,Potency,[4],inactive
O=C(/C=C/c1ccc(O)c(O)c1)OCc1ccccc1O[C@@H]1O[C@H](CO)[C@@H](O)[C@H](O)[C@H]1O,Potency,[5],inactive
same,Potency,[6],inactive
same,Potency,[2],inactive
same,Potency,[3],0.922 µM (active)
COc1cc(C(=O)OC[C@H]2O[C@H](O[C@@]3(CO)O[C@@H](CO)[C@H](O)[C@H]3O)[C@H](O)[C@@H](O)[C@@H]2O)ccc1O,Potency,[5],inactive
same,Potency,[6],inactive
same,Potency,[2],inactive
same,Potency,[3],inactive
CCOC(=O)Nc1nc2ccccc2[nH]1,Potency,[5],inactive
same,Potency,[6],inactive
same,Potency,[2],inactive
same,Potency,[3],inactive
NCc1ccccc1CC(=O)N[C@@H]1C(=O)N2C(C(=O)O)=C(CSc3nnnn3CC(=O)O)CS[C@H]12,Potency,[5],5.08 µM (active)
same,Potency,[6],15.8 µM (active)
CC(=O)OCC(=O)[C@@]12OC3(CCCC3)O[C@@H]1C[C@H]1[C@@H]3CCC4=CC(=O)C=C[C@]4(C)[C@@]3(F)[C@@H](O)C[C@@]12C,Potency,[5],inactive
same,Potency,[6],inactive
COc1ccccc1CC(C(=O)O)N(C)C(=O)c1ccccc1 (stereo not given),Potency,[5],inactive
same,Potency,[6],inactive
same,Potency,[2],inactive
C[C@@H]1O[C@@H](OC[C@H]2O[C@@H](OCCc3ccccc3)[C@H](O)[C@@H](O)[C@@H]2O)[C@H](O)[C@H](O)[C@H]1O,Potency,[5],inactive
same,Potency,[6],inactive
same,Potency,[2],inactive
same,Potency,[3],2.6 µM (active)
C=C[C@H]1[C@H](O[C@@H]2O[C@H](CO)[C@@H](O)[C@H](O)[C@H]2O)OC=C2C(=O)OCC[C@]21O,Potency,[5],inactive
same,Potency,[6],inactive
same,Potency,[2],inactive
same,Potency,[3],11.7 µM (active)
Cc1cc(C(=O)NNCc2ccccc2)no1,Potency,[5],inactive
same,Potency,[6],inactive
O=C(O)c1cc(O)c2cccc(O)c2c1O[C@@H]1O[C@H](CO)[C@@H](O)[C@H](O)[C@H]1O,Potency,[5],inactive
same,Potency,[6],inactive
same,Potency,[2],inactive
same,Potency,[3],2.07 µM (active)
CC(=O)O[C@@H]1C[C@]2(C)[C@@]3(CCC4[C@@]5(C)CC[C@H](O[C@@H]6O[C@H](C(=O)O)[C@@H](O)[C@H](O[C@@H]7O[C@H](CO)[C@H](O)[C@H](O)[C@H]7O[C@@H]7O[C@@H](C)[C@H](O)[C@@H](O)[C@H]7O[C@@H]7OC[C@](O)(CO)[C@H]7O)[C@H]6O[C@@H]6O[C@H](CO)[C@H](O)[C@H](O)[C@H]6O)C(C)(C)C5CC[C@]42C)O[C@@H](O)[C@]12C3CC(C)(C)[C@@H](OC(=O)/C=C/c1ccc(O)c(O)c1)[C@@H]2OC(=O)/C=C/c1ccccc1 (stereo not given in full),outcome,[5],inactive [at 9.52 µM]
same,"activity change, negative = inhibition",[6],-12% [at 9.73 µM]
same,outcome,[2],inactive [at 11.6 µM]
same,"activity change, negative = thiol reactive",[3],97% [at 11.5 µM]
C=C(C)[C@H]1C[C@@H](O)C(=C)CC[C@@H](O)C(=C)[C@@H](O)C1,Potency,[5],inactive
same,Potency,[6],inactive
same,Potency,[2],inactive
same,Potency,[3],11.9 µM (active)
CC(=O)OCC(=O)[C@@]1(O)CC[C@H]2[C@@H]3C[C@H](C)C4=CC(=O)C=C[C@]4(C)[C@H]3[C@@H](O)C[C@@]21C,Potency,[5],inactive
same,Potency,[6],inactive
O=C(/C=C/c1c(C(=O)O)[nH]c2cc(Cl)cc(Cl)c12)Nc1ccccc1,Potency,[5],inactive
same,Potency,[6],inactive
same,Potency,[2],inactive
same,Potency,[3],inactive
C[C@H]1CN(C[C@H](Cc2ccccc2)C(=O)NCC(=O)O)CC[C@@]1(C)c1cccc(O)c1,Potency,[5],inactive
same,Potency,[6],inactive
same,Potency,[2],inactive
same,Potency,[3],inactive
C/C=C/C=C/C(CC(=O)O)Nc1ccc(C=O)cc1 (stereo not given),Potency,[5],inactive
same,Potency,[6],inactive
same,Potency,[2],23.9 µM (active)
same,Potency,[3],4.74 µM (active)
CC1=C2C(=O)C=C(CO)[C@@H]2[C@H]2OC(=O)[C@H](C)[C@@H]2[C@@H](O)C1,Potency,[5],inactive
same,Potency,[6],inactive
same,Potency,[2],inactive
C[C@@H]1CCN(C(=O)CC#N)C[C@@H]1N(C)c1ncnc2[nH]ccc12,Potency,[5],inactive
same,Potency,[6],inactive
CC(C)(C)c1cc(CN2CCN(CC(O)c3ccc(Cl)cc3)CC2)cc(C(C)(C)C)c1O (stereo not given),Potency,[5],inactive
same,Potency,[6],inactive
same,Potency,[2],inactive
same,Potency,[3],inactive
CC1(C)O[C@@H]2C[C@H]3[C@@H]4CCC5=CC(=O)C=C[C@]5(C)[C@H]4[C@@H](O)C[C@]3(C)[C@]2(C(=O)CO)O1,Potency,[5],inactive
same,Potency,[6],inactive
COc1cc(CCc2ccccc2)c(C(=O)O)c2c1CC(C(C)(C)O)O2 (stereo not given),Potency,[5],inactive
same,Potency,[6],inactive
same,Potency,[2],inactive
same,Potency,[3],inactive
CC/C=C/CC1=C(CCCCCCCC(=O)O)CCC1=O,Potency,[5],inactive
same,Potency,[6],inactive
same,Potency,[2],inactive
same,Potency,[3],inactive
CC1(O)CCC2C(C(=O)O)=COC(OC3OC(CO)C(O)C(O)C3OC(=O)/C=C/c3ccc(O)cc3)C21 (stereo not given),Potency,[5],inactive
same,Potency,[6],inactive
same,Potency,[2],inactive
same,Potency,[3],3.27 µM (active)
O=C(O[C@H]1[C@@H]2C=CO[C@@H](O[C@@H]3O[C@H](CO)[C@@H](O)[C@H](O)[C@H]3O)[C@@H]2[C@@]2(CO)O[C@@H]12)c1ccc(O)cc1,Potency,[5],inactive
same,Potency,[6],inactive
same,Potency,[2],inactive
CC[C@H]1OC(=O)[C@H](C)[C@@H](OC2C[C@@](C)(OC)[C@@H](O)[C@H](C)O2)[C@H](C)[C@@H](OC2O[C@H](C)C[C@H](NC)[C@H]2O)[C@](C)(O)C[C@@H](C)CN(C)[C@H](C)[C@@H](O)[C@]1(C)O (stereo not given in full),Potency,[5],inactive
same,Potency,[6],inactive
same,Potency,[2],inactive
same,Potency,[3],inactive
COC(F)(F)C(Cl)Cl,Potency,[5],inactive
same,Potency,[6],inactive
CCCCS(=O)(=O)Nc1ncnc(OCCOc2ncc(Br)cn2)c1-c1ccc(Br)cc1,Potency,[5],inactive
same,Potency,[6],inactive
same,Potency,[2],inactive
same,Potency,[3],inactive
